Results from publication PMC8384837, “Expanding the binding specificity for RNA recognition by a PUF domain”.
Positions count from the first letter of the chain named.

How the values were obtained:
Test in all cases: yeast three-hybrid, YBZ-1, SC-Leu-His + 0.5 mM 3-AT, 4 days
Settings in all cases: tags: N-Gal4 AD-HA kept; label: inside an RPR1-promoter hybrid RNA with tandem MS2 sites; ssRNA
[1] = target: PUM1 PUF domain R7-IMR (Homo sapiens, UniProt Q14671 828-1176, S1079I;N1080M;E1083R)
In short: (§1)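 The interaction score is the logarithmic change in variant frequency from input to selection. It uses log2, with a pseudocount of 1 for absent variants, and frequencies came from PCR-amplified, Illumina-sequenced repeat regions. The libraries were Pumilio-1 PUF domains randomized at the three base-contacting residues per repeat, co-expressed with matching RNA elements in strain YBZ-1 (LexA–MS2 coat fusion, HIS3 reporter). Plating lasted four days on SC-Leu (input) or SC-Leu-His + 0.5 mM 3-AT (selection).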

[2] = target: PUM1 PUF domain R7-RRY (Homo sapiens, UniProt Q14671 828-1176, S1079R;N1080R;E1083Y)
In short: as §1

[3] = target: PUM1 PUF domain R1-KER (Homo sapiens, UniProt Q14671 828-1176, S863K;R864E;Q867R)
In short: as §1

[4] = target: PUM1 PUF domain R3-TFL (Homo sapiens, UniProt Q14671 828-1176, C935T;R936F;Q939L)
In short: as §1

[5] = target: PUM1 PUF domain R3-PWV (Homo sapiens, UniProt Q14671 828-1176, C935P;R936W;Q939V)
In short: as §1

[6] = target: PUM1 PUF domain R3-SNP (Homo sapiens, UniProt Q14671 828-1176, C935S;R936N;Q939P)
In short: as §1

[7] = target: PUM1 PUF domain R5-SRI (Homo sapiens, UniProt Q14671 828-1176, C1007S;Q1011I)
In short: as §1

[8] = target: T1, PUM1 PUF domain R6-SFA (Homo sapiens, UniProt Q14671 828-1176, N1043S;Y1044F;Q1047A)
T1 sequence: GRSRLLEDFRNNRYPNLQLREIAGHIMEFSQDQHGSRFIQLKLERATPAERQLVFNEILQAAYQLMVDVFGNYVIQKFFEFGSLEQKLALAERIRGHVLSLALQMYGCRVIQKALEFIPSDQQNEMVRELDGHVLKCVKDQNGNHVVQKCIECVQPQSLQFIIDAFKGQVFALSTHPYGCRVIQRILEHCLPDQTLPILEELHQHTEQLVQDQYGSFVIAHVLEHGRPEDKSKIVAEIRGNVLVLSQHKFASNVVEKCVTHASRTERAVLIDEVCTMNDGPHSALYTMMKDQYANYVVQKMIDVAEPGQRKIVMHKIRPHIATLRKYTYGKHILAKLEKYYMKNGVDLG
In short: as §1

[9] = target: T2, PUM1 PUF domain R6-IFL (Homo sapiens, UniProt Q14671 828-1176, N1043I;Y1044F;Q1047L)
T2 sequence: T1 sequence with S216I, A220L
In short: as §1

[10] = target: PUM1 PUF domain R4-PWT (Homo sapiens, UniProt Q14671 828-1176, N971P;H972W;Q975T)
In short: as §1

GGCUAGAACUAGUGGAUCCCCCGGCGCCCGGCGGCUCGAGCCCGGGUAAGUUUAAAUAGUCUGCAUGCCGCCGGGCGCCAUGCCUGCAGGUCGACUCUAGAAAACAUG
binding signal [1]: 2.21 log2 enrichment (interaction score) | binding signal [2]: 3.87 log2 enrichment (interaction score)

GGCUAGAACUAGUGGAUCCCCCGGCGCCCGGCGGCUCGAGCCCGGGUAAGUGUAAAUUGUCUGCAUGCCGCCGGGCGCCAUGCCUGCAGGUCGACUCUAGAAAACAUG
binding signal [3]: 3.72 log2 enrichment (interaction score)

GGCUAGAACUAGUGGAUCCCCCGGCGCCCGGCGGCUCGAGCCCGGGUAAGUGUAAAUAGUCUGCAUGCCGCCGGGCGCCAUGCCUGCAGGUCGACUCUAGAAAACAUG
binding signal [4]: 2.81 log2 enrichment (interaction score) | binding signal [5]: 3.63 log2 enrichment (interaction score) | binding signal [6]: 2.72 log2 enrichment (interaction score) | binding signal [7]: 2.73 log2 enrichment (interaction score) | binding signal [8]: 3.38 log2 enrichment (interaction score)

GGCUAGAACUAGUGGAUCCCCCGGCGCCCGGCGGCUCGAGCCCGGGUAAGUGAAAAUAGUCUGCAUGCCGCCGGGCGCCAUGCCUGCAGGUCGACUCUAGAAAACAUG
binding signal [9]: 7.28 log2 enrichment (interaction score)

GGCUAGAACUAGUGGAUCCCCCGGCGCCCGGCGGCUCGAGCCCGGGUAAGUGUACAUAGUCUGCAUGCCGCCGGGCGCCAUGCCUGCAGGUCGACUCUAGAAAACAUG
binding signal [10]: 5.24 log2 enrichment (interaction score)

GGCUAGAACUAGUGGAUCCCCCGGCGCCCGGCGGCUCGAGCCCGGGUAAGUCUAAAUAGUCUGCAUGCCGCCGGGCGCCAUGCCUGCAGGUCGACUCUAGAAAACAUG
binding signal [2]: 3.51 log2 enrichment (interaction score)
